Test results: PubChem BioAssay (Tox21)
Values joined by “and” are separate entries in the source; they are usually repeats but may differ in a detail not shown here. Equal values may be shown once. Inconclusive results are not listed. Entries that show only a call come without a potency. A structure can be active in one record and inactive in another. Active and inactive are the calls of the source. Unless noted, the call rests on the fitted dose curve; in most records, active means well fitted curve in the direction sought with a large enough effect in the repeat runs; inconclusive means weak or mixed curves; inactive means no such curve, though single readings can be large; an effect the other way counts as inactive or inconclusive.

Molecular target: Retinoic acid receptor RXR-alpha (Homo sapiens) (UniProt P19793)
Assay: qHTS assay to identify small molecule agonists of the RXR signaling pathway (AID 1159527; calls by dose curve; further: nearly all actives have a fitted effect of over 35% in size)
Details: HEK293T RXRa-UAS-bla, beta-lactamase ratio, 16 h; series mostly up to 76.8 µM; activation: at the top concentration
In short: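 Agonist mode; 9-cis retinoic acid positive control. HEK 293T UAS-bla reporter cells, 2% charcoal-stripped FBS, 16 hr compound exposure at 37 C/5% CO2. LiveBLAzer B/G FRET substrate 2 hr RT; ex 405, em 460/530 nm.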

Sequence of Retinoic acid receptor RXR-alpha (Homo sapiens) (P19793 whole entry, looked up): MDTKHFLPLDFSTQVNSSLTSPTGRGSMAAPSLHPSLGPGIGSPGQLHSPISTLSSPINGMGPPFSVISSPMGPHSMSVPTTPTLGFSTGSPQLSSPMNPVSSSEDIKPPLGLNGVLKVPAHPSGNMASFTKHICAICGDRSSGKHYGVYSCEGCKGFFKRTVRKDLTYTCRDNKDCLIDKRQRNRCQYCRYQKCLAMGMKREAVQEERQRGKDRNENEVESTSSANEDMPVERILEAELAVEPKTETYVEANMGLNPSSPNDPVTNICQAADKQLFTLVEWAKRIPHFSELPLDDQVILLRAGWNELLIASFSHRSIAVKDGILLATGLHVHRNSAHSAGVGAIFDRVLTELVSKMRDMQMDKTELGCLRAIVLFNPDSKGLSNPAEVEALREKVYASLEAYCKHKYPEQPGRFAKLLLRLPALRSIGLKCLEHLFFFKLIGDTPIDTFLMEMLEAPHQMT

Row | Compound | activation | Potency
1 | COC(=O)NC(=S)Nc1ccccc1NC(=S)NC(=O)OC | -11% (inactive) | 
2 | CN(C)[C@@H]1C(=O)C(C(N)=O)=C(O)[C@@]2(O)C(=O)C3=C(O)c4c(O)cccc4[C@@](C)(O)[C@H]3C[C@@H]12 | 0.159% [at 35.3 µM] (inactive) | 
3 | CC1OC(C)OC(C)O1 (stereo not drawn) | 9.07% [at 35.3 µM] (inactive) | 
4 | COc1ccc2c3c1O[C@H]1[C@@H](O)C=C[C@H]4[C@@H](C2)N(C)CC[C@@]341 | 3.12% (inactive) | 
5 | O=C(O)c1ccccn1 |  | inactive
6 | CCN(CC)c1ccccc1 | -1.22% (inactive) | 
7 | O=c1ccc(=O)[nH][nH]1 | 11% (inactive) | 
8 | CN1C(=O)CN=C(c2ccccc2)c2cc(Cl)ccc21 | 3.1% (inactive) | 
9 | [N-]=[N+]=[N-] | -11.6% (inactive) | 
10 | C=CCO |  | inactive
11 | CCC[N+](=O)[O-] | -0.451% (inactive) | 
12 | CCCCCOC(=O)c1ccccc1C(=O)OCCCCC | -8.15% (inactive) | 
13 | C=C(C)CCl | 1.01% [at 6.98 µM] (inactive) | 
14 | c1ccc(OP(Oc2ccccc2)Oc2ccccc2)cc1 | 4.81% (inactive) | 
15 | O=C1CCCN1 |  | inactive

System: not listed separately
Assay: qHTS assay to identify small molecule agonists of the RXR signaling pathway - cell viability counter screen (AID 1159529); further: nearly all actives have a fitted effect of over 50% in size; further: potency means the concentration at half of the fitted maximal effect
Details: RXR-alpha-bla HEK293T viability, CellTiter-Glo, 16 h; series mostly up to 76.8 µM; activity change, negative = cytotoxicity: at the top concentration
In short: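 Luminescence from CellTiter-Glo (30 min, RT) measured viability in the same wells as the beta-lactamase reporter readout. Cells: GeneBLAzer RXR-alpha HEK 293T, 2% charcoal-stripped FBS. Compound exposure 16 hr, 37 C.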

Row | Compound | Potency | activity change, negative = cytotoxicity
16 | CCCN(CCC)c1c([N+](=O)[O-])cc(C(F)(F)F)cc1[N+](=O)[O-] | inactive | 
17 | COC(=O)NC(=S)Nc1ccccc1NC(=S)NC(=O)OC | inactive | 
18 | CCC(C)(CC)c1cc(NC(=O)c2c(OC)cccc2OC)on1 | inactive | 
19 | CN(C)[C@@H]1C(=O)C(C(N)=O)=C(O)[C@@]2(O)C(=O)C3=C(O)c4c(O)cccc4[C@@](C)(O)[C@H]3C[C@@H]12 | inactive | 
20 | CCN(CC)CCO | inactive | 
21 | CC1OC(C)OC(C)O1 (stereo not drawn) | inactive | 
22 | COc1ccc2c3c1O[C@H]1[C@@H](O)C=C[C@H]4[C@@H](C2)N(C)CC[C@@]341 | inactive | 
23 | CC(Oc1ccc(Cl)cc1Cl)C(=O)O (stereo not drawn) | inactive | 
24 | Nc1c(Cl)c(Cl)nc(C(=O)O)c1Cl | inactive | 
25 | O=C(O)c1ccccn1 | inactive | 
26 | CCCCN(CC)C(=O)SCCC | inactive | 
27 | CCNc1nc(NC(C)(C)C)nc(SC)n1 | inactive and 49 µM (active) | 
28 | Cc1ccc(N)cc1N | inactive | 
29 | NCCc1ccc(O)cc1 | 48.6 µM (active) and inactive | 
30 | CCN(CC)c1ccccc1 |  | 4.71% (inactive)
31 | O=c1ccc(=O)[nH][nH]1 | inactive | 
32 | CCOC(=O)c1ccccc1C(=O)OCC | inactive | 
33 | COC(=O)c1ccccc1C(=O)OC | inactive | 

Row | Compound | Potency | activity change, negative = cytotoxicity
34 | CN1C(=O)CN=C(c2ccccc2)c2cc(Cl)ccc21 |  | -0.306% [at 35.3 µM] (inactive)
35 | COC(=O)c1ccccc1N | inactive | 
36 | [N-]=[N+]=[N-] | inactive | 
37 | C=CCO | inactive | 
38 | O=S(=O)(c1ccc(Cl)cc1)c1cc(Cl)c(Cl)cc1Cl | inactive | 
39 | CCC[N+](=O)[O-] | 30.3 µM (active) and inactive | 
40 | CCCC1COC(Cn2cncn2)(c2ccc(Cl)cc2Cl)O1 (stereo not drawn) |  | -24.4% (inactive)
41 | CCCCCOC(=O)c1ccccc1C(=O)OCCCCC | inactive | 
42 | C=C(C)CCl | inactive | 
43 | C1CN2CCN1CC2 | inactive | 
44 | CCOP(=S)(OCC)Oc1cnc2ccccc2n1 | inactive | 
45 | Cc1ccc([N+](=O)[O-])cc1C | inactive | 
46 | CC(C)=C[C@@H]1[C@@H](C(=O)OCc2coc(Cc3ccccc3)c2)C1(C)C |  | -14.6% (inactive)
47 | C[C@]12CC[C@H]3[C@@H](CC[C@@]45O[C@@H]4C(O)=C(C#N)C[C@]35C)[C@@H]1CC[C@@H]2O | inactive | 
48 | c1ccc(OP(Oc2ccccc2)Oc2ccccc2)cc1 | inactive | 
49 | O=C1CCCN1 | inactive | 
50 | c1ccc2c(c1)oc1ccccc12 | inactive | 
51 | Cc1cccc([N+](=O)[O-])c1 | inactive | 

System: not listed separately
Assay: qHTS assay to identify small molecule antagonists of the retinoid acid receptor (RAR) signaling pathway - cell viability counter screen (AID 1159551); further: nearly all actives have a fitted effect of over 35% in size
Details: C3RL4 cells viability, ATP luminescence (CellTiter-Glo), 6 h; series mostly up to 92.4 µM; activity change, negative = cytotoxicity: at the top concentration
In short: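 Cytotoxicity counter screen: ATP content quantified by CellTiter-Glo luminescence in C3RL4 cells treated 6 hr at 37 C with compound and retinol (1 uM final). Cells plated at 1,000/well and cultured overnight before dosing.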

Row | Compound | outcome | activity change, negative = cytotoxicity
52 | CCCN(CCC)c1c([N+](=O)[O-])cc(C(F)(F)F)cc1[N+](=O)[O-] | inactive | 
53 | COC(=O)NC(=S)Nc1ccccc1NC(=S)NC(=O)OC | inactive | 
54 | CCC(C)(CC)c1cc(NC(=O)c2c(OC)cccc2OC)on1 | inactive | 
55 | CN(C)[C@@H]1C(=O)C(C(N)=O)=C(O)[C@@]2(O)C(=O)C3=C(O)c4c(O)cccc4[C@@](C)(O)[C@H]3C[C@@H]12 | inactive | 
56 | CCN(CC)CCO | inactive | 
57 | CC1OC(C)OC(C)O1 (stereo not drawn) | inactive | 
58 | COc1ccc2c3c1O[C@H]1[C@@H](O)C=C[C@H]4[C@@H](C2)N(C)CC[C@@]341 |  | 1.56% (inactive)
59 | CC(Oc1ccc(Cl)cc1Cl)C(=O)O (stereo not drawn) | inactive | 
60 | Nc1c(Cl)c(Cl)nc(C(=O)O)c1Cl | inactive | 
61 | O=C(O)c1ccccn1 | inactive | 
62 | CCCCN(CC)C(=O)SCCC | inactive | 
63 | CCNc1nc(NC(C)(C)C)nc(SC)n1 | inactive | 
64 | Cc1ccc(N)cc1N | inactive | 
65 | NCCc1ccc(O)cc1 | inactive | 
66 | CCCCN(CCCC)SN(C)C(=O)Oc1cccc2c1OC(C)(C)C2 | inactive | 
67 | CCN(CC)c1ccccc1 | inactive | 
68 | O=c1ccc(=O)[nH][nH]1 | inactive | 
69 | CCOC(=O)c1ccccc1C(=O)OCC |  | 1.81% (inactive)
70 | COC(=O)c1ccccc1C(=O)OC | inactive | 

Row | Compound | outcome | activity change, negative = cytotoxicity
71 | CN1C(=O)CN=C(c2ccccc2)c2cc(Cl)ccc21 | inactive | 
72 | COC(=O)c1ccccc1N | inactive | 
73 | [N-]=[N+]=[N-] | inactive | 
74 | C=CCO | inactive | 
75 | O=S(=O)(c1ccc(Cl)cc1)c1cc(Cl)c(Cl)cc1Cl | inactive | 
76 | CCC[N+](=O)[O-] |  | -0.423% (inactive)
77 | CCCC1COC(Cn2cncn2)(c2ccc(Cl)cc2Cl)O1 (stereo not drawn) | inactive | 
78 | CCCCCOC(=O)c1ccccc1C(=O)OCCCCC | inactive | 
79 | C=C(C)CCl | inactive | 
80 | C1CN2CCN1CC2 | inactive | 
81 | CCOP(=S)(OCC)Oc1cnc2ccccc2n1 | inactive | 
82 | Cc1ccc([N+](=O)[O-])cc1C | inactive | 
83 | CC(C)=C[C@@H]1[C@@H](C(=O)OCc2coc(Cc3ccccc3)c2)C1(C)C | inactive | 
84 | C[C@]12CC[C@H]3[C@@H](CC[C@@]45O[C@@H]4C(O)=C(C#N)C[C@]35C)[C@@H]1CC[C@@H]2O | inactive | 
85 | c1ccc(OP(Oc2ccccc2)Oc2ccccc2)cc1 | inactive | 
86 | O=C1CCCN1 | inactive | 
87 | c1ccc2c(c1)oc1ccccc12 | inactive | 
88 | Cc1cccc([N+](=O)[O-])c1 | inactive | 
